Data on 40 sequences can be found in the OligoGym collection.
Further: reference of the scale not given here.

In the first experiment the target is PEG10. Description: pooled miR-30 sensor sort-seq; sequence = guide strand. As to conditions: shRNA.
Sequence TTTGGCAACCTCTCGCCTCTGA gave a sensor-assay potency score (higher = more potent) of -0.158.
TTGATCTCTTCAGAGAGCTCGT had a sensor-assay potency score (higher = more potent) of 0.178.
In the case of TTCCACTTGCTCTCGAAGGGTG, the sensor-assay potency score (higher = more potent) is -0.417.
Same read-out and setting: then TGTCAGCGTAGTGACCTCCTGT, with -0.0667.
Still for that read-out and setting: then TCTTTCTTTTTCTTCCTGCGTC, with -0.141; and TCAACTGAGAAATCCCTGGTGC, with 0.598.
The same measure, in the same setting: under TTAAGTTGTTGATCTCTTCAGA stands -0.104; under TAGTTGTGCATCAGGTAGTGGG, -0.718.

The next experiment deals with PEG3. The experiment is described as above. The conditions noted are these: shRNA.
In turn, TAATCTCTCTGATACTCGCTGA returned a sensor-assay potency score (higher = more potent) of -0.226.
Consider TTTGTCATCAGGGTCATCCTTC, for which the sensor-assay potency score (higher = more potent) was found to be 0.301.
The same measure, in the same setting: then TTTCTTTTTAGCACGAGCCTTC, with -0.635; and TTGTGTTGAGGTCTTCGCTGGT, with 0.119; and TTGATCTTCACCTTCTTCTGGG, with 0.701.
Still for that read-out and setting: then TTATCATCTGACATTCTGGGGA, with 0.23; and ATAACCTCTAGCATGAATCTTC, with -0.113.
The same measure, in the same setting: under TTCTTCTACCTGAATCTCTTGA stands 0.127.
With TTCACTGACAGCCACACTGTGG, the sensor-assay potency score (higher = more potent) was -0.755.
Still for that read-out and setting: then TTCAATGAAATGTCCTTCCAGT, with 0.297.
The same measure, in the same setting: then TTGATCGTGAATCGAGCCCTTC, with -0.255; and TTATAGTATGACTCTTCTGAGA, with -1.1.

The target of a further experiment is PELI3. The description is as above. As to conditions: shRNA.
In turn, TTGCTAGAGGCATCGAAGCCAG gave a sensor-assay potency score (higher = more potent) of -0.912.
The same measure, in the same setting: then TCTGTGTCGCTATCATGTGTAT, with -0.903; and ATCATGTGTATACTCCACTATG, with -1.35; and TACACATTCCCACAGACCGAGA, with -1.66.
Same read-out and setting: then TATCATGTGTATACTCCACTAT, with -0.135.
For the sequence ATTGGTGGTCAGTCCATCCATC, the sensor-assay potency score (higher = more potent) was -0.798.
Same read-out and setting: then TGGAACATGTCTGTGTCGCTAT, with 0.131; and TCAATCATGTTCTCTGTGGAGC, with -0.446; and ATCATGTTCTCTGTGGAGCGGC, with -0.826.
The same measure, in the same setting: then TGTATACTCCACTATGACCGAG, with -0.429; and TGTCTGTGTCGCTATCATGTGT, with -0.284.
Same read-out and setting: under AAGTCAATCATGTTCTCTGTGG stands -0.484.

A further experiment concerns the target PEX11G. The description is as above. As to conditions: shRNA.
TTCCCTAGGACGGAGACACAGC showed a sensor-assay potency score (higher = more potent) of -1.05.
As for TGGACACCACCAACAGACGTGT, the sensor-assay potency score (higher = more potent) is -1.09.
On the same count and under the same terms, then AAGAGTCGCAAGATGGTCCTGC, with 0.55; and TTAGTGTAGACAAACATGGCCA, with -0.26.
Same read-out and setting: under TTTCAGCAGCATCCACAGGGAC stands -0.746; under TTCAGCAGCATCCACAGGGACC, -1.68.
The same measure, in the same setting: under TAGTGTAGACAAACATGGCCAG stands -0.684.
TTGGGTGGACACCACCAACAGA had a sensor-assay potency score (higher = more potent) of -1.13.
